The campaign covered roughly 360,000 compounds. About 9,100 (2.5%) were called active. Another 4% or so got no clear call; they are omitted. The sample holds actives, similar compounds and a random draw of the others, so the mix is not that of the screen. Cut-off read from the data, not from the text of the source: active = max response below about -50%; inconclusive = no clear call, values can overlap the other calls; inactive = above that.
% is set by controls: 0 for no effect and ±100 for the full control effect.

D(3) dopamine receptor (Homo sapiens), sequence (P35462 whole entry, looked up): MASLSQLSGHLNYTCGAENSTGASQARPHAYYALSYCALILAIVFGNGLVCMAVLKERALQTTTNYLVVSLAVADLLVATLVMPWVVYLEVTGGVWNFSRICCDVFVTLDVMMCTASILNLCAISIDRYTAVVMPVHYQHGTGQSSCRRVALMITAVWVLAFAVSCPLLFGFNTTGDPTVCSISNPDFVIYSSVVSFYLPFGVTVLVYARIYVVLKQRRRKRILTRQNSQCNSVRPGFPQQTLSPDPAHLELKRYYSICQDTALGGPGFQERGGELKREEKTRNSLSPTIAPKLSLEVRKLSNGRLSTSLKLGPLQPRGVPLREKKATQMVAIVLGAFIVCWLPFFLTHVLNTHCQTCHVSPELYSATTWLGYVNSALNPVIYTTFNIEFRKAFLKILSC

This test concerns the target D(3) dopamine receptor (Homo sapiens) (UniProt P35462). Nature of the test: qHTS of D3 Dopamine Receptor Antagonist: qHTS. The note with it: D3R cells, DiscoveRx beta-arrestin luminescence, antagonist mode; active compounds read low. In a few lines: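 Cells plated overnight at 1500 cells/well, then exposed to library compounds with dopamine controls for 90 minutes at 37 degrees C. DiscoveRx reagent added for 30–60 minutes at room temperature; luminescence read, quantitative HTS format.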
A general note: qHTS replaces the single test concentration by a dilution series.
`COC(=O)[C@H]1C[C@H](OC(=O)NCc2ccccc2)[C@@]2(O)CN(S(=O)(=O)c3ccc(C)cc3)CC2[C@H]1C(=O)OC` (some centres undefined): the max response, negative = inhibition was -0.452% (inactive). To `COc1ccc(NC(=O)CCCC2CCCCC2)c(OC)c1` belongs 11.6% (inactive); to `CC1CCC(NC(=O)CNC(=O)c2ccc3ccccc3c2)CC1` (centres undefined), -70% (active). To `C#Cc1cc(N2CCN(C(=O)c3ccoc3)CC2)n2nc(-c3cccc(Cl)c3)cc2n1` belongs 44.3% (inactive).

As for `Cc1c(-c2ccccc2)n[nH]c1C(=O)N=Nc1c(O)[nH]c2ccccc12`, the max response, negative = inhibition was 32.7% (inactive).

Take `O=C(NN=Cc1ccc2c(c1)CCC2)c1ccccc1O`: the max response, negative = inhibition was 10.4% (inactive).

Consider `COc1ccc(C(=O)N2CCCCC2c2cc(C(=O)Nc3ccccc3)no2)cc1` (centres undefined), for which the max response, negative = inhibition is -19.9% (inactive). The result for `Nc1ncnc2c1ncn2[C@@H]1O[C@H](C(=O)N2CCCN(Cc3ccccc3F)CC2)[C@@H](O)[C@H]1O` reads 15% (inactive). To `COc1ccc(N)cc1NC(=O)CN1CCOCC1` belongs 60.4% (inactive); to `OC[C@@H]1CN(Cc2ccc(-c3ccccc3)cc2)C[C@H](n2cnc3c(NC4CCCC4)ncnc32)O1`, 36% (inactive). To `CC1=C(C(=O)N2CCOCC2)CC(CC(=O)NCCCN(C)C)C(=O)N1Cc1ccc(C(C)(C)C)cc1` (centres undefined) belongs 35.5% (inactive).

Consider `CCCCCc1c(-c2ccc(OC)c(OC)c2)ncn1CCc1ccccc1OC`, for which the max response, negative = inhibition was -3.21% (inactive). In the case of `CCC1Nc2ncnc(N3CCN(c4ccccc4)CC3)c2N(Cc2ccc(Cl)cc2)C1=O` (centres undefined), the max response, negative = inhibition is -73.8% (active). The result for `O=S1(=O)CC(N2CCN(c3ccccn3)CC2)CN1Cc1ccc(F)cc1` (centres undefined) reads 7.7% (inactive); that for `S=C(Nc1ccc(Br)cc1)NC1CCN(Cc2ccccc2)CC1`, -58.1% (active); that for `CC1(C(=O)NS(=O)(=O)Cc2cccc(Cl)c2)CCN1C(=O)Cc1ccccc1` (centres undefined), -2.25% (inactive).

For the compound `COc1ccc([C@@H]2[C@@H]3C(=O)N(C(C)(C)C)C(=O)[C@@H]3[C@]3(Cc4ccccc4)C(=O)N(c4cccc(Br)c4)C(=O)N23)cc1`, the max response, negative = inhibition is 8.03% (inactive). To `O=C(NCc1ccc(F)cc1F)[C@@H]1CCCN1C(=O)[C@@H]1CCCN1C(=O)c1cccc(Cl)c1` belongs -16.8% (inactive). The result for `CCN(CC)c1ccc(/C=N/Nc2nc(C)cc(C)n2)c(O)c1` reads -81.5% (active); that for `CC1(C(=O)NCc2ccc(F)c(F)c2)Cc2c(-c3ccc4c(c3)OCO4)ccnc2O1` (centres undefined), 19.2% (inactive). In the case of `COc1ccc(CN2C3CCCC2CC(NC(=O)c2cccc(F)c2)C3)cc1` (centres undefined), the max response, negative = inhibition was -88.5% (active). The result for `Cc1nn(C)cc1CNC(=O)Nc1ccc(Cl)cc1` reads 6.1% (inactive); that for `Cc1ccc(NC(=O)N2CCC(O)(c3cccnc3)CC2)cc1`, 1.47% (inactive). To `CCOC(=O)C1CCCN(C(=O)c2cccc3ccccc23)CC1` (centres undefined) belongs 15.1% (inactive).

For the origin of these results see PubChem BioAssay AID652054 (National Center for Advancing Translational Sciences (NCATS), 2013).
